This note sets out measurements from PubChem BioAssay (NCATS).

The test in a line: qHTS for identification of novel therapeutic agents for treatment of microphthalmiaassociated transcription factor (MiT) renal cell carcinoma (RCC) (AID 1963991). The settings on record: CellTiter-Glo, 48 h; for z-score: stronger effect = lower value. From the text:
PI: Marston Linehan Ph.D.
Urologic Oncology Branch, Center for Cancer Research (CCR)
National Cancer Institute (NCI), National Institute of Health (NIH), Bethesda, Maryland
MiT-Renal Cell Carcinoma (RCC) is characterized by genomic translocations involving microphthalmia-associated transcription factor (MiT) family members TFE3, TFEB, or MITF. MiT-RCC represents a specific subtype of sporadic RCC that is predominantly seen in young patients and can present with heterogeneous histological features making diagnosis challenging. Moreover, the disease biology of this aggressive cancer is poorly understood and there is no accepted standard of care therapy for patients with advanced disease. Tumor-derived cell lines have been established from human TFE3-RCC providing useful models for preclinical studies. TFE3-RCC tumor derived cell lines and their tissues of origin were characterized by IHC and gene expression analyses. An unbiased high-throughput drug screen was performed to identify novel therapeutic agents for treatment of MiT-RCC. Potential therapeutic candidates were validated in in vitro and in vivo preclinical studies. Mechanistic assays were conducted to confirm the on-target effects of drugs. The results of a high-throughput small molecule drug screen utilizing three TFE3-RCC tumor-derived cell lines identified five classes of agents with potential pharmacological efficacy, including inhibitors of phosphoinositide-3-kinase (PI3K) and mechanistic target of rapamycin (mTOR), and several additional agents, including the transcription inhibitor Mithramycin A. Upregulation of the cell surface marker GPNMB, a specific MiT transcriptional target, was confirmed in TFE3-RCC and evaluated as a therapeutic target using the GPNMB-targeted antibody-drug conjugate CDX-011. […] The results of the high-throughput drug screen and validation studies in TFE3-RCC tumor-derived cell lines have provided in vitro and in vivo preclinical data supporting the efficacy of the PI3K/mTOR inhibitor.
SEQUENCE No. (e.g., 1, 2, 3, etc.); […] (e.g., Cells, Incubation, Reagent, etc.); VALUE; DESCRIPTION.
1; Cells; 3 uL; white, solid-bottom Grenier assay plate.
2; Compounds; 23 nL; Kalypsis pin-tool (Wako USA).
3; Incubation; 48 hr; 37 C, 5% CO2, 95% humidity.
4; Reagent; 3 uL; CellTiter-Glo reagent (Promega).
5; Incubation; 15 min; room temperature.
6; Detection; Luminescence; ViewLux plate reader (PerkinElmer).
NOTES (numbers refer to Sequence numbers above)
1. Quantitative high-throughput screening (qHTS) of 1912 pharmacologically defined small molecule compounds was conducted on three TFE3-fusion cell lines bearing three different fusion partners (UOK109, UOK124, UOK145). Briefly, 500 cells in complete growth media were plated into white, solid-bottom, 1536-well tissue culture treated plates (Grenier Cat. 789173-F) using a Multidrop Combi cassette dispenser.
2. Twenty-three nanoliter of 1912 pharmacologically defined small molecule compounds of the NCATS Mechanism Interrogation PlatE (MIPE) version 4.0 were added to each assay plate using a Pintool Dispenser (Wako) equipped with 1536 pin head.
3. Plates were covered with stainless steel gasketed lids and incubated for 48 hours at standard cell culture conditions.
4. Viability was assessed by adding 3uL of CellTiter-Glo detection reagent (Promega).
5. Plates were covered with gasket lids and incubated for 15 minutes at room temperature.
6. Luminescence was measured on a ViewLux plate reader (PerkinElmer). Post-screen data processing used DMSO controls as 100% viability and empty wells as 0% viability and dose response curve fitting was done for all 11 concentrations for each compound.

The mark [1] stands for this setting: TFE3-RCC UOK109 viability, measured here: UOK109 Z-AUC.
Where [2] appears, read: TFE3-RCC viability, measured here: UOK124 Z-AUC.
The mark [3] stands for this setting: TFE3-RCC viability, measured here: UOK145 Z-AUC.

Inconclusive results are not listed. Activity calls are given as the source filed them. The call rests on the fitted dose curve.
Potency means the concentration at half of the fitted maximal effect.

With `C[C@@H]1O[C@@H](O[C@H]2C[C@@H](O)[C@]3(CO)[C@H]4[C@H](O)C[C@]5(C)[C@@H](C6=CC(=O)OC6)CC[C@]5(O)[C@@H]4CC[C@]3(O)C2)[C@H](O)[C@H](O)[C@H]1O`, the Potency (TFE3-RCC UOK109 viability) was 16.6 nM (active). The molecule further yielded a z-score under setting [1] of -3.9, a z-score under setting [2] of -2.36 and a z-score under setting [3] of -3.38.
Turning to `COc1ccc2c(c1OC)CN1CCc3cc4c(cc3C1C2)OCO4` (stereo not given), the z-score came to 0.633 under setting [1], 0.605 under setting [2] and 0.614 under setting [3].
For `CN(C)[C@@H]1C(=O)C(C(N)=O)=C(O)[C@@]2(O)C(=O)C3=C(O)c4c(O)cccc4[C@@](C)(O)[C@H]3C[C@@H]12` the same measures were 1.21, 0.89 and 1.72.
For `COC[C@@H](NC(C)=O)C(=O)NCc1ccccc1` the same measures were -0.0332, 0.828 and 0.367.
On the same counts, the results for `CC1=C2C[C@@H]3[C@@H](CC=C4C[C@@H](O)CC[C@@]43C)[C@@H]2CC[C@]12O[C@H]1C[C@H](C)CN[C@H]1[C@H]2C` are 0.302, -0.274 and 0.235.
Consider `O=C1CC[C@@]2(O)[C@H]3Cc4ccc(O)c5c4[C@@]2(CCN3CC2CC2)[C@H]1O5`, for which the z-score was determined as 0.814 under setting [1], 0.454 under setting [2] and 1.09 under setting [3].
For the molecule `Cn1c(CCCC(=O)O)nc2cc(N(CCCl)CCCl)ccc21`, the z-score is, setting by setting: under setting [1], 1.39; under setting [2], 2.59; under setting [3], 0.899.
For `C#CCN(C)[C@H](C)Cc1ccccc1` the same measures were 0.064, -0.193 and 0.147.
For `CNCC(O)c1ccc(O)cc1` (stereo not given) the same measures were 0.0605, 0.435 and -0.102.
For `CCCC(C)(COC(N)=O)COC(=O)NC(C)C` (stereo not given) the same measures were -0.172, 0.563 and 0.256.
Take `NCC1(CC(=O)O)CCCCC1`: the z-score is 0.318 under setting [1], 0.516 under setting [2] and -0.0302 under setting [3].
On the same counts, the results for `Cc1cccc(C)c1NC(=O)CN1CCCC1=O` are 1.77, 0.0528 and 0.844.
For `CN(C)CCc1ccc(O)cc1` the same measures were 2.07, 0.378 and 0.923.
